Measurements as given in PubChem BioAssay (EPA / NIEHS).
Records with an inconclusive call do not appear. Calls of active or inactive are those of the source. Rule for the calls, unless noted: active = hit-call score of the fitted dose curve at least 0.9, where 1 is the maximum; inactive = score below 0.9.

How the values were obtained:
[1] = molecular target: Paired box protein Pax-6 (Homo sapiens) (UniProt P26367); assay: ATG_Pax6_CIS: Attagene CIS-FACTORIAL HepG2 Assay for human Paired Box 6 (PAX6) (AID 2282956); settings: HepG2 CIS-FACTORIAL PAX6 reporter transcription, RNA readout; actives raise or lower the signal
Method in brief: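 HepG2 cells transiently transfected with cis-promoter-driven multiplexed reporter units sensing endogenous transcription factor activity; 24 h chemical exposure. Reporter mRNA quantified by RT-PCR, 6-FAM labelling, HpaI digestion and capillary electrophoresis; bidirectional fit versus DMSO baseline.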

[2] = ATG_PXRE_CIS: Attagene CIS-FACTORIAL HepG2 Assay for human Pregnane X Receptor Element (PXRE) (AID 2282957); settings: HepG2 Attagene CIS-FACTORIAL PXRE reporter, mRNA; actives raise or lower the signal
Method in brief: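 HepG2 cells transiently transfected with cis-element-driven multiplexed reporter units; after 24 h chemical exposure, reporter mRNA measured by RT-PCR, 6-FAM labelling, HpaI digestion and capillary electrophoresis. Bidirectional fitting relative to DMSO.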

[3] = ATG_PPRE_CIS: Attagene CIS-FACTORIAL HepG2 Assay for human Peroxisome Proliferator-activated Response Element (PPRE) (AID 2282958); settings: HepG2 PPRE cis-element reporter, Attagene transcription factor profiling; actives raise or lower the signal
Method in brief: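 Read-out: fluorescent reporter mRNA fragments resolved by capillary electrophoresis after RT-PCR. HepG2 cells carried transiently transfected PPRE-driven cis reporter constructs and were dosed for 24 h; gain or loss of signal fitted relative to DMSO.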

[4] = ATG_RORE_CIS: Attagene CIS-FACTORIAL HepG2 Assay for human RAR-related Orphan Receptor Element (RORE) (AID 2282959); settings: HepG2 Attagene cis-factorial RORE reporter, mRNA; actives raise or lower the signal
Method in brief: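 Readout: fluorescent reporter mRNA by RT-PCR plus capillary electrophoresis, 24 h after dosing transfected HepG2 cells. Endogenous transcription factor activity on a cis promoter element is measured. Gain or loss of signal fitted against DMSO.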

[5] = ATG_Sox_CIS: Attagene CIS-FACTORIAL HepG2 Assay for human SRY-box transcription factor (SOX) (AID 2282960); settings: HepG2 Attagene cis-factorial SOX reporter, mRNA; actives raise or lower the signal
Method in brief: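 Read-out: fluorescent RT-PCR products of SOX1-linked reporter transcripts resolved by capillary electrophoresis, fitted bidirectionally against DMSO. Transiently transfected HepG2 cells, 24 h after chemical exposure, endogenous transcription factor activity.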

[6] = molecular target: Transcription factor Sp1 (Homo sapiens) (UniProt P08047); assay: ATG_Sp1_CIS: Attagene CIS-FACTORIAL HepG2 Assay for human Specificity Protein 1 (Sp1) (AID 2282961); settings: HepG2 Sp1 cis-reporter transcription, actives raise or lower the signal
Method in brief: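 Read-out: fluorescence of 6-FAM-labeled, HpaI-digested RT-PCR products separated by capillary electrophoresis. HepG2 cells carried transfected cis-element reporter units and were exposed to chemicals for 24 h; gain or loss of signal fitted relative to DMSO.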

[7] = ATG_SREBP_CIS: Attagene CIS-FACTORIAL HepG2 Assay for human Sterol Regulatory Element Binding (SREBP) (AID 2282962); settings: HepG2 Attagene cis-factorial SREBP reporter, mRNA; actives raise or lower the signal
Method in brief: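 HepG2 cells transiently transfected with multiplexed cis-promoter reporter units sensing endogenous transcription factors; reporter mRNA measured 24 h after dosing by RT-PCR, 6-FAM labeling, HpaI digestion and capillary electrophoresis. Bidirectional fit versus DMSO.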

[8] = molecular target: Signal transducer and activator of transcription 3 (Homo sapiens) (UniProt P40763); assay: ATG_STAT3_CIS: Attagene CIS-FACTORIAL HepG2 Assay for human Signal Transducer and Activator of Transcription 3 (STAT3) (AID 2282963); settings: HepG2, Attagene cis-factorial STAT3 reporter transcription; actives raise or lower the signal
Method in brief: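 Transcript-level reporter assay. HepG2 transient MRTU transfection, 24 h exposure, fluorescence detection after RT-PCR and CE; DMSO baseline.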

[9] = ATG_TCF_b_cat_CIS: Attagene CIS-FACTORIAL HepG2 Assay for human T-Cell-Factor with beta-catenin (TCF/b-cat) (AID 2282965); settings: HepG2 TCF/beta-catenin cis-reporter transcription, actives raise or lower the signal
Method in brief: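 Using capillary electrophoresis as the read-out, labelled reporter cDNA fragments from transiently transfected HepG2 were sized and quantified. Exposure lasted 24 hours; activity in either direction was referenced to DMSO.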

[10] = ATG_TAL_CIS: Attagene CIS-FACTORIAL HepG2 Assay for human TAL Basal Promoter (AID 2282966); settings: HepG2 Attagene cis-factorial TAL promoter reporter; actives raise or lower the signal;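 note: background control endpoint measuring basal TAL promoter reporter mRNA not a specific factor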
Method in brief: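 HepG2 cells transiently transfected with multiplexed cis-promoter reporter units, dosed 24 h. Reporter mRNA quantified by RT-PCR, 6-FAM labelling, HpaI digestion and capillary electrophoresis; TAL basal promoter serves as background control, fitted bidirectionally versus DMSO.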

[11] = ATG_TGFb_CIS: Attagene CIS-FACTORIAL HepG2 Assay for human Transforming Growth Factor (TGF) (AID 2282967); settings: HepG2 Attagene CIS TGFb reporter, mRNA transcription; actives raise or lower the signal
Method in brief: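 Endogenous TGFB1-linked transcription factor activity read as reporter mRNA via RT-PCR and capillary electrophoresis, 24 h after dosing transiently transfected HepG2 cells. Gain or loss of signal fitted relative to DMSO.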

[12] = molecular target: Estrogen receptor (Homo sapiens) (UniProt P03372); assay: ATG_ERa_TRANS: Attagene TRANS-FACTORIAL HepG2 Assay for human Estrogen Receptor alpha (ERa) (AID 2282970; active = hit-call score of the fitted dose curve at least 0.9, where 1 is the maximum); settings: HepG2 Attagene TRANS ERa GAL4 reporter, mRNA
Method in brief: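 HepG2 cells transiently transfected with multiplexed GAL4-UAS reporter units read out chimeric NR-Gal4 activity. After 24 h compound exposure, reporter mRNA was quantified by RT-PCR, 6-FAM labeling, HpaI digestion and capillary electrophoresis, relative to DMSO.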

[13] = molecular target: X-box-binding protein 1 (Homo sapiens) (UniProt P17861); assay: ATG_Xbp1_CIS: Attagene CIS-FACTORIAL HepG2 Assay for human X-box Binding Protein 1 (XBP1) (AID 2282972); settings: HepG2 XBP1 cis-element reporter, Attagene multiplex; actives raise or lower the signal
Method in brief: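 HepG2 cells transiently transfected with multiple cis-element reporter units report endogenous TF activity; 24 h exposure, then reporter mRNA measured by RT-PCR, 6-FAM labelling, HpaI digestion and capillary electrophoresis. Bidirectional fitting versus DMSO.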

[14] = ATG_TA_CIS: Attagene CIS-FACTORIAL HepG2 Assay for human TA Basal Promoter (AID 2282964); settings: HepG2 Attagene CIS-factorial TA basal promoter reporter; actives raise or lower the signal
Method in brief: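 Background-control readout: TA basal promoter reporter mRNA, fitted in both directions relative to DMSO. Measured by RT-PCR and capillary electrophoresis 24 hours after treating HepG2 human liver cells transiently carrying multiplexed cis-regulated reporter constructs.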

[15] = ATG_VDRE_CIS: Attagene CIS-FACTORIAL HepG2 Assay for human Vitamin D Receptor Element (VDRE) (AID 2282968); settings: HepG2 VDRE cis-reporter transcription, actives raise or lower the signal
Method in brief: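 RT-PCR/CE readout of reporter mRNA; HepG2, transient transfection, 24 h dosing; DMSO baseline; bidirectional analysis.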

[16] = ATG_GAL4_TRANS: Attagene TRANS-FACTORIAL HepG2 Assay for GAL4 (Internal Marker) (AID 2282976; active = hit-call score of the fitted dose curve at least 0.9, where 1 is the maximum); settings: HepG2 Attagene TRANS GAL4 internal marker reporter
Method in brief: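 Background-control readout: GAL4-UAS reporter transcript in transiently transfected HepG2 cells after 24 h compound exposure. Measured by RT-PCR, 6-FAM primer extension, HpaI digest and capillary electrophoresis; gain-of-signal fit versus DMSO.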

[17] = ATG_M_19_TRANS: Attagene TRANS-FACTORIAL HepG2 Assay for M19 Transcription Factor (Internal Marker) (AID 2282974; active = hit-call score of the fitted dose curve at least 0.9, where 1 is the maximum); settings: HepG2 Attagene TRANS-FACTORIAL M19 internal marker reporter
Method in brief: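 24 h chemical exposure of transiently transfected HepG2 (MRTU library). RNA → oligo(dT) RT → PCR → 6-FAM labelling → HpaI cut → CE fluorescence. Positive-direction fit vs DMSO baseline; background internal-marker readout.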

[18] = molecular target: Nuclear receptor subfamily 1 group I member 3 (Homo sapiens) (UniProt Q14994); assay: ATG_CAR_TRANS: Attagene TRANS-FACTORIAL HepG2 Assay for human Constitutive Androstane Receptor (CAR) (AID 2282969; active = hit-call score of the fitted dose curve at least 0.9, where 1 is the maximum;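 note: activators raise reporter mRNA above DMSO so AC50 marks induction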); settings: HepG2 Attagene TRANS-FACTORIAL CAR reporter
Method in brief: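 HepG2 cells transiently transfected with multiplexed GAL4-UAS reporter units expressing chimeric NR-Gal4 proteins; compound exposure 24 h. Reporter mRNA measured by RT-PCR, 6-FAM labelling, HpaI digestion and capillary electrophoresis; gain-of-signal fitted against DMSO baseline.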

Measured: AC50

Paired box protein Pax-6 (Homo sapiens), sequence (P26367 whole entry, looked up): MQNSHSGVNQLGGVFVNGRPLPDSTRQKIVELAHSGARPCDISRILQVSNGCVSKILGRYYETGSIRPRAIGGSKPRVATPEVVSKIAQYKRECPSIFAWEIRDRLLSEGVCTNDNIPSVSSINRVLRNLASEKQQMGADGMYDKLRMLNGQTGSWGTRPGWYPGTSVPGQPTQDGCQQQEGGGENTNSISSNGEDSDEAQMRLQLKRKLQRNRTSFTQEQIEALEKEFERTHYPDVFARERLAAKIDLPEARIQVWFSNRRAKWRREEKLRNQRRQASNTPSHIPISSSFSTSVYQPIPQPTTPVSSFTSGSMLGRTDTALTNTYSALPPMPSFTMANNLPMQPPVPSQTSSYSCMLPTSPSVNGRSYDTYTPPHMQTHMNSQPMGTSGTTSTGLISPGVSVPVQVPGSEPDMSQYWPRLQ
X-box-binding protein 1 (Homo sapiens), sequence (P17861 whole entry, looked up): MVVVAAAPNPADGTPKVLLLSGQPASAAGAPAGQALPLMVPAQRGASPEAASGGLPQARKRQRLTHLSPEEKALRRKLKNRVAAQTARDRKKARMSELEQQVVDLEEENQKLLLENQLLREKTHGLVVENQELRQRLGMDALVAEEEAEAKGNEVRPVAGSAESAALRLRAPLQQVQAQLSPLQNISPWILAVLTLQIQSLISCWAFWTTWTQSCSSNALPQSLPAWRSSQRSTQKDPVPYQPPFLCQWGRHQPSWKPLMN
Estrogen receptor (Homo sapiens), sequence (P03372 whole entry, looked up, the tested form may be a part): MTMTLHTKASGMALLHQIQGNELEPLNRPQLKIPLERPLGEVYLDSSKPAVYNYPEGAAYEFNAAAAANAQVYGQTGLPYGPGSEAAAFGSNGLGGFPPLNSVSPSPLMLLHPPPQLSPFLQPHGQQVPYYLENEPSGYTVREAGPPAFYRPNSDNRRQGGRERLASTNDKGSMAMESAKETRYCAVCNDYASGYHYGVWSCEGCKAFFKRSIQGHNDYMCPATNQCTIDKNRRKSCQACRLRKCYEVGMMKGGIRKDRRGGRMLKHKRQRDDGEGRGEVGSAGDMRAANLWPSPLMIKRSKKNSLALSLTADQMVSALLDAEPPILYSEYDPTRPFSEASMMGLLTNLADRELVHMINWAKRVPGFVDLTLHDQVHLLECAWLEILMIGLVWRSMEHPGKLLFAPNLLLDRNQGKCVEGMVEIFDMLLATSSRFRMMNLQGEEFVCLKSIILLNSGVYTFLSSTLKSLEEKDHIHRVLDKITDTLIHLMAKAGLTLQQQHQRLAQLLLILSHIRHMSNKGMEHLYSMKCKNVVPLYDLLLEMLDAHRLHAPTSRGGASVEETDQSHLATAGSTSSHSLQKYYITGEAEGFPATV
Transcription factor Sp1 (Homo sapiens), sequence (P08047 whole entry, looked up): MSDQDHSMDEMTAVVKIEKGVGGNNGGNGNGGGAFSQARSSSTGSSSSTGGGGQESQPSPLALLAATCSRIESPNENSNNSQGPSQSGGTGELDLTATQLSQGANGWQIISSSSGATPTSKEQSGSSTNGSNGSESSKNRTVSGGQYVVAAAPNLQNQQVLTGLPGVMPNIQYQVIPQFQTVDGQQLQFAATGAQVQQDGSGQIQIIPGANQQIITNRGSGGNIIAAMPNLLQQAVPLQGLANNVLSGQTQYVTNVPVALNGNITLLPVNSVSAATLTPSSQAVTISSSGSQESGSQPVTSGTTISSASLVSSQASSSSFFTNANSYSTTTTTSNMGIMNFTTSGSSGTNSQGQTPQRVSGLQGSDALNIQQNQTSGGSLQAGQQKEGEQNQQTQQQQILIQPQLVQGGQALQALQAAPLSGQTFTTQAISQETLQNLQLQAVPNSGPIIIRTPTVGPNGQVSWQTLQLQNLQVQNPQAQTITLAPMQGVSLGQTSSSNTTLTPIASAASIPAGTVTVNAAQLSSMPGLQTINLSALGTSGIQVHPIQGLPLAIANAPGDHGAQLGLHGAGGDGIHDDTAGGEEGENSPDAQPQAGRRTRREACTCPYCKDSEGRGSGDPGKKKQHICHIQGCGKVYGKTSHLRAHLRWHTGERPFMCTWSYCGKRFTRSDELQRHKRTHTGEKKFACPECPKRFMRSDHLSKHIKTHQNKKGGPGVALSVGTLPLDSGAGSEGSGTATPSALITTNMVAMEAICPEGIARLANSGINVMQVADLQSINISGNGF
Signal transducer and activator of transcription 3 (Homo sapiens), sequence (P40763 whole entry, looked up): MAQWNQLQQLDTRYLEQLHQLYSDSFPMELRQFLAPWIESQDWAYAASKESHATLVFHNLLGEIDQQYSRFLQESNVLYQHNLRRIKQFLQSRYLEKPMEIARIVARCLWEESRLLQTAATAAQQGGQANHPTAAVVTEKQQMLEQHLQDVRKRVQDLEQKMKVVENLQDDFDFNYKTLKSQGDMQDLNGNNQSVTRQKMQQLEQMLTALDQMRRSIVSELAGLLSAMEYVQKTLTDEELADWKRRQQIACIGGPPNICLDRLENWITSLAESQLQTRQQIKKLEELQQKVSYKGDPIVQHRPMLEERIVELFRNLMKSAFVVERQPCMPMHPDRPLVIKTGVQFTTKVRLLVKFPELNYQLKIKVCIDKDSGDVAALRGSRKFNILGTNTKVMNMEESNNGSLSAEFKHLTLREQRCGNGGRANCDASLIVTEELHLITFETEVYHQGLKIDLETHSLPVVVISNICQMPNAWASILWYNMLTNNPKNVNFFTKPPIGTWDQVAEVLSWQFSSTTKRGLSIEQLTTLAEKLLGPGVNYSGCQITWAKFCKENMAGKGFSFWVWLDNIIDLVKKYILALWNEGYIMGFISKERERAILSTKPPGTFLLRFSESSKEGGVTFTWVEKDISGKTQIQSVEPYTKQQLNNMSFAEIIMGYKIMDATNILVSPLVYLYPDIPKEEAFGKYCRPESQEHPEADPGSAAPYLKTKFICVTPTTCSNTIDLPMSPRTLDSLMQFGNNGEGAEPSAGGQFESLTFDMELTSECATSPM
Nuclear receptor subfamily 1 group I member 3 (Homo sapiens), sequence (Q14994 whole entry, looked up, the tested form may be a part): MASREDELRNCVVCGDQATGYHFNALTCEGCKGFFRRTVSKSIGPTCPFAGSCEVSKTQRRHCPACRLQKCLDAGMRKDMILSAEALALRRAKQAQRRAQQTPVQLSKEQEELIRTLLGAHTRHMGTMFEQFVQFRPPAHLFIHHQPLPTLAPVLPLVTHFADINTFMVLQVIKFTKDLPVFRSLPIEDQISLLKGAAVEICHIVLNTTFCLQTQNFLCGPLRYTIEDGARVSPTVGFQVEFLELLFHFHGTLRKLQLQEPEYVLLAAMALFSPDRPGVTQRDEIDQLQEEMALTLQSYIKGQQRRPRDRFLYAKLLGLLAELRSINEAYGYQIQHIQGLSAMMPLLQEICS

O=C(O)CCCC(=O)O
not listed: [14] | [15] | [16] | [17] | [18]
inactive: all other assays above

CC12CCC(CC1)C(C)(C)O2
not listed: [12] | [17] | [18]
inactive: all other assays above

COC(=O)c1ccccc1C
active: [2] 40.6 µM
not listed: [12] | [15] | [16] | [18]
inactive: all other assays above

CN1CCN(C)CC1
not listed: [9] | [16] | [18]
inactive: all other assays above

CCCCCC[C@@H](O)C/C=C\CCCCCCCC(=O)OCC(O)CO (stereo partly drawn)
active: [1] 134 µM | [3] 11 µM | [6] 190 µM | [7] 122 µM | [14] 150 µM | [10] 164 µM | [13] 175 µM
not listed: [8] | [17] | [18]
inactive: all other assays above

Nc1nc(N)nc(-c2ccccc2)n1
not listed: [15] | [16]
inactive: all other assays above

Cc1ccc2c(c1)CCCN2
active: [2] 65.1 µM
not listed: [15] | [16] | [17] | [18]
inactive: all other assays above

CCCCCCCCCCCCCc1ccccc1
not listed: [11] | [12] | [16] | [17] | [18]
inactive: all other assays above

CO[Si](CCCS)(OC)OC
not listed: [9] | [11] | [12] | [15] | [18]
inactive: all other assays above
